The record followed here is PubChem BioAssay (NCI).

Each structure is given as a SMILES string. The panel holds about 83,000 compounds, 20% with a hit somewhere; the sample as a whole holds those more often.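 Negative percent growth values reflect cell death: -40 means 40% of the cells present at the start died, and -100 means all died.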 Unmarked numbers belong to inactive results. Active and inactive are the calls of the source. How the source made its calls: active means growth percent below 10; inactive means the rest.

This experiment has as its system HL-60(TB) leukemia. Description: NCI-60 one-dose screen, 48 h (100 = growth as untreated, 0 = no growth, -100 = all killed). The note with it: 10 µM unless noted.
On to `O=C(/C=C/c1cn(-c2ccccc2)nc1-c1ccc(Cl)cc1)c1ccc(F)cc1`, for which the growth was 56.6%.
Then `COc1cc2c(cc1OC)C(Sc1ccc(Cl)cc1)c1c(nc(N)c(C#N)c1N)O2` (centres undefined), with -25.1% (active); and `COc1ccc(-c2nnc(NC(=O)CN3CCN(c4cc5c(cc4F)c(=O)c(C(=O)O)cn5C4CC4)CC3)s2)cc1OC`, with 111%.
Take `CCN(CC)c1ccc(/C=C/c2cc(C)c3ccccc3n2)cc1`: the growth is 59.1%.
Then `C=C1C(=O)O[C@H]2[C@H]1CC/C(COC(=O)c1cc3cc(OC)ccc3[nH]1)=C\CC[C@@]1(C)O[C@@H]21`, with -34.5% (active).
As for `O=C(CCl)NCCNc1nccc(Nc2ccc(S(=O)(=O)Nc3ccccn3)cc2)n1`, the growth was 10.2%.
With `CCOC(=O)c1cc(C(=O)c2cc(OC)c(OC)c(OC)c2)n2ccc(-c3cc[n+](CC(=O)c4cc(OC)c(OC)c(OC)c4)cc3)cc12`, the growth is 32.9%.
Then `Cn1cc(-c2csc(-c3cn(C)c4ncccc34)n2)c2ccccc21`, with -3.85% (active); and `CN(CCCCCl)P(=O)(OCc1ccc([N+](=O)[O-])o1)C(F)(F)c1ccc(CC(=O)NC[C@@H](O)/C=C\[C@@H](O)[C@H](CO)Cc2ccccc2)cc1` (some centres undefined), with 80.3%.
`COc1ccc(CN2c3ccccc3Oc3ccccc32)cc1F`: the growth is 54.1%.
For `C/C=C(/C(=O)NC(N)=O)C(C)C` the value was 91%.
For `CN(C)c1nc(-c2cccs2)n2nc(-c3ccc(Cl)cc3)cc2n1` the value was 87.8%.
For `CCCCCCCCCCCCCCCCCC1OCC(COC(=O)O[C@]2(CC)C(=O)OCc3c2cc2n(c3=O)Cc3cc4ccccc4nc3-2)O1` (some centres undefined) the value was 102%.
In the case of `CC1(C)Oc2cc3oc(=O)ccc3cc2C[C@@H]1OCCOS(=O)(=O)c1ccc(C#N)cc1`, the growth was 100%.
Then `Fc1ccc(CNc2c3ccccc3nc3ccccc23)cc1F`, with 34.5%; and `c1ccn2nnnc2c1`, with 116%.
In the case of `COc1ccc(NCc2cn(-c3ccc(C(=O)O)cc3)nc2-c2ccc(C(=O)O)cc2)cc1C(F)(F)F`, the growth was 118%.
Then `COc1ccc(CNCCCN2C(=O)c3ccc4c5c(ccc(c35)C2=O)C(=O)N(CCCNCCCCNCCCN)C4=O)c(OC)c1OC`, with 26.2%; and `CCC1S/C(=N\N=C(/C)c2cc3ccccc3o2)N(c2ccccc2)C1=O` (centres undefined), with -93.7% (active); and `COc1cc(/C=C/C(=O)CC(=O)/C=C/c2ccc(O)c(OC)c2)ccc1O`, with 0.358% (active).
Then `COc1cc2c(c(OC)c1OC)CCC(c1cccc(C(=O)Nc3ccccc3Br)c1)O2` (centres undefined), with 79.3%; and `COc1ccc(OC)c(Cn2cc3c(c2-c2ccccc2)CCc2cnoc2-3)c1`, with 32.2%.
As for `Nc1cc(Br)c(-c2nnc(CCC(=O)c3nc4ccccc4[nH]3)o2)c(Br)c1`, the growth is 88%.
For `CCOC(=O)CNC(=O)Nc1ccc(Oc2ccc(NC(=O)NCC(=O)OCC)cc2)cc1`, the growth is 108%.
Consider `Cn1c(=O)[nH]c(=O)c2nc3c(nc21)-c1ccccc1C3=O`, for which the growth was 101%.
Then `CCN(CC)C(=O)C1(C)CCCC2(C)c3cc(OC(C)=O)ccc3CCC12` (centres undefined), with 71.2%; and `CCOc1cc(-c2ccc[nH]2)[nH]c1/C=C1\N=C(C)C(C(=O)OC)=C1C`, with -42.7% (active).
As to `Cl[C@@H]1CCO[C@H](c2cc3ccccc3c3ccccc23)C1`, the growth was 92.9%.
For `O=C(Nc1ccc2ncnc(Nc3cccc(C(F)(F)F)c3)c2c1)c1cccs1` the value was 47.9%; for `COC(=O)[C@]1(C)CC[C@]2(C)CC[C@]3(C)C(=CC(=O)[C@@H]4[C@@]5(C)CCC(=O)NC(C)(C)[C@@H]5CC[C@]43C)[C@@H]2C1`, 1.31% [100 µM] (active); for `O=C(/C=C/c1cccc(O)c1)c1ccccc1O`, 66%.
As for `O=[N+]([O-])c1cccc(SSc2cccc([N+](=O)[O-])c2)c1`, the growth is 93.6%.
For the molecule `CC1(C)CC(=O)CC2(C1)N=C(N)Nc1nc3ccccc3n12` (centres undefined), the growth is 92.5%.
For `COc1cc(/C=C2\CCCC3C2=Nc2ccccc2NC3c2cc(OC)c(OC)c(OC)c2)cc(OC)c1OC` (centres undefined) the value was 1.55% (active); for `NC(=O)C(O)(c1ccccc1)c1ccccc1`, 99%.
Turning to `O=[N+]([O-])c1ccc2c(c1)Cc1cc(I)ccc1-2`, the growth was 92.8%.
Then `COc1ccc2nc3cc(Cl)ccc3c(NCCCNCCO)c2c1`, with -14.3% (active); and `Cc1cc(NC(=O)c2cccc(C(F)(F)F)c2)ccc1-n1ccc2c(NC(=O)c3ccccc3)nccc21`, with 106%.
Then `COc1ccc(CC(C)=C(c2ccc(OCCN3CCCCCC3)cc2)c2ccc(OCCN3CCCCCC3)cc2)cc1`, with -59.8% (active).
